PP5 inh: PP5 phosphatase inhibitors, primary screen, biochemical, fluorescence; inhibition, % at 6.7 µM; Serine/threonine-protein phosphatase 5 (Homo sapiens), P53041; 320,000 compounds, 0.18% hits; purified PP5c, OMFP substrate fluorescence;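 active = inhibition above the campaign's mean inhibition across all tested compounds plus 3 SD, cut at about 9.5% in these data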;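 note: 0% = DMSO only and 100% = 100 µM cantharidin control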
MsrA act: bovine MsrA enzyme activators, primary screen, biochemical, absorbance, HTS; 360,000 compounds, 0.3% hits; activation, % at 10.6 µM; purified bovine MsrA, absorbance read-out; in the data active = activation above about 7.5%;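 note: 0% = vehicle and 100% = reference activator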
PP1 counter: PP1-alpha phosphatase inhibitors, primary screen, counter-screen for PP5 inhibitor project, biochemical, fluorescence, OMFP substrate, single point; purified PP1alpha; inhibition, % at 6.7 µM; 320,000 compounds, 0.9% hits; AID 2235, 2010;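 active = inhibition above the mean inhibition of all tested compounds plus 3 SD, computed separately for each screening campaign, cut at about 15% in these data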
Target sequence (P62136 whole entry, looked up): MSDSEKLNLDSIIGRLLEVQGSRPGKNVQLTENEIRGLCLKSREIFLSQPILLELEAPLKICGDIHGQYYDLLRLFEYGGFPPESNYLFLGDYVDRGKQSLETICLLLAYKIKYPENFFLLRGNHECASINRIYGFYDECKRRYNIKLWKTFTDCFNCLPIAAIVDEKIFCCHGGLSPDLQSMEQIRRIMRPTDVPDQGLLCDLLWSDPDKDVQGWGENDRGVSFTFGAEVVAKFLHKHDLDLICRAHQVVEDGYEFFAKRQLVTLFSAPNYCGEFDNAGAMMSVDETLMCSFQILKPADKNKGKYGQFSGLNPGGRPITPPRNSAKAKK
EBNA-1 inhibitor: EBNA-1 DNA-binding inhibitors, primary screen, biochemical, fluorescence polarization; inhibition, % at 14.8 µM; 300,000 compounds, 0.34% hits; AID 1950, 2009; in the data active = inhibition above about 28%
ZTA counter: blocks Epstein-Barr virus ZTA, an EBNA-1 counter-screen; 320,000 compounds, 0.15% hits; ZTA-DNA binding, fluorescence polarization; inhibition, % at 11 µM; P03206; in the data active = inhibition above about 33%
Target sequence (P03206 whole entry, looked up): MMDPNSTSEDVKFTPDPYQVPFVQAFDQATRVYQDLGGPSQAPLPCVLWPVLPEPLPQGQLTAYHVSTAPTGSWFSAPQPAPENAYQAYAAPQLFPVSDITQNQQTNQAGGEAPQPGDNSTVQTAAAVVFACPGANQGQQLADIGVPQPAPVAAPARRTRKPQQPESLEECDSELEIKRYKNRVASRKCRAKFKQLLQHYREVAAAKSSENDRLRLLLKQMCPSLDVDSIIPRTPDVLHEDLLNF
MsrA inh: bovine MsrA enzyme inhibitors, primary screen, biochemical, absorbance, HTS | Methionine sulfoxide reductase A (Bos taurus) | purified bovine MsrA, absorbance read-out | inhibition, % at 15.5 µM | 360,000 compounds, 0.75% hits | AID 651718, 2012;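 note: 0% = vehicle wells with enzyme and 100% = reference inhibitor wells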
MsrA conf: bovine MsrA inhibitors, retest, confirmation, biochemical, absorbance, HTS; shares compounds with MsrA inh; purified bovine MsrA, absorbance read-out; inhibition, % at 15.5 µM; 2,300 compounds, 41% hits; AID 651822, 2012;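 note: coupled to thioredoxin reductase with NADPH and selenocystamine and DMSO as substrate; 0% = vehicle only and 100% = full effect of reference inhibitor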
An asterisk follows results filed as active; nt = no result shown. Hits are enriched below; roughly 2.3% of the tested compounds scored in any of these assays. Cut-off read from the data, not from the text of the source, unless noted: active = inhibition above about 4.5%; inactive = the rest.

SMILES	PP5 inh	MsrA act	PP1 counter	EBNA-1 inhibitor	ZTA counter	MsrA inh	MsrA conf
COc1ccc(/C=N/N=C/c2ccc(OC)c(OC)c2)cc1OC	1	3	-6	-13	1	2	nt
O=C1CN(C(=O)COc2ccc(Br)cc2)c2ccccc2N1	-2	3	-3	10	-1	1	nt
O=C(O)CSc1cc(NS(=O)(=O)c2ccc(Br)cc2)c2ccccc2c1O	2	9.3*	4	13	9	4.9*	-1
O=S(=O)(Cc1ccc(Cl)cc1)N1CCCC1	2	-2	-2	-5	4	1	nt
CCOC(=O)Cc1csc(NC(=O)/C=C/c2ccco2)n1	2	-7	12	4	2	7.8*	4.6*
CCN(/N=C/c1cccs1)c1cc(=O)n(C)c(=O)[nH]1	4	-4	1	-12	-25	7.2*	6.7*
COc1ccc(OC)c(C=NNC(=O)c2ccccc2NS(=O)(=O)c2cccs2)c1	nt	-4	nt	nt	nt	4	nt
Nc1[nH]c(C(=O)c2ccc(Cl)cc2)c(-c2ccc(Br)cc2)c1C(=O)c1c[nH]c2ccc(F)cc12	nt	nt	nt	nt	nt	1	nt
Cc1c(NC(=S)N/N=C/c2ccc(N(C)C)cc2)c(=O)n(-c2ccccc2)n1C	0	-6	0	-9	5	5.0*	4.6*
O=[N+]([O-])c1ccc(O)c(C=Nc2cccc3ncccc23)c1	1	-14	2	5	11	5.2*	3
Cc1ccccc1-c1nc(C#N)c(N2CCCCC2)o1	-3	-4	3	5	9	8.4*	8.6*
O=C(O)CC1S/C(=N/N=C/C=C/c2ccccc2)NC1=O (configuration not stated)	-1	-11	-3	8	33	9.2*	7.8*
O=C(c1ccccc1)N1CCC2CCN(S(=O)(=O)c3ccccc3)CC21 (configuration not stated)	nt	nt	nt	nt	nt	0	nt
COc1ccc(/C=C/C(=O)NC(=S)NNC(=O)c2ccco2)cc1	2	1	8	-4	-17	5.5*	4.9*
CC(NC(=O)c1cccnc1Sc1ccccc1)c1ccc(S(N)(=O)=O)cc1 (configuration not stated)	-1	-4	-3	3	0	-1	nt
CC(=O)Nc1ccc(C=NNc2ccc(S(=O)(=O)Nc3ccccc3C(=O)O)cc2[N+](=O)[O-])cc1	nt	-7	nt	nt	nt	6.0*	4.9*
CN(C)c1ccc(/C=N/NC(=O)c2cccc(N3CCCC3=O)c2)cc1	1	-5	-1	11	9	7.2*	7.0*
O=C(O)c1ccc(/C=N/Nc2ccc(C(F)(F)F)cn2)cc1	nt	-9	nt	nt	nt	7.0*	6.3*
Clc1ccc(COn2nnc3ccccc32)c(Cl)c1	0	-12	-5	12	-5	0	nt
COc1cccc(C(=O)NN2CC(O)=C(c3nc(C)cs3)C2=N)c1	-1	-3	-1	1	4	0	nt
CN(C)CCN(Cc1cc2cc3c(cc2[nH]c1=O)OCCO3)C(=S)NCC1CCCO1 (configuration not stated)	2	-4	-6	15	11	5.2*	1
CC(C)C[C@H](NC(=O)c1ccc(Cl)cc1Cl)C(=O)N1CCC[C@H]1C(=O)NCc1ccccc1	nt	nt	nt	nt	nt	2	nt
COc1ccccc1C(=O)N/C(=C\c1cn(C)c2ccccc12)C(=O)NCCCN1CCOCC1	-1	-6	-3	-8	2	5.3*	4
COC(=O)c1sccc1NC(=O)c1ccc(Br)o1	5	2	-1	5	3	5.7*	3
COc1ccc(/C=C/C(=O)C2(O)CCCCC2)cc1OC	-1	-6	-3	2	18	5.3*	4
SMILES	PP5 inh	MsrA act	PP1 counter	EBNA-1 inhibitor	ZTA counter	MsrA inh	MsrA conf
COc1ccccc1/C=C/C=N/NC(=O)c1cc(-c2ccco2)[nH]n1	4	-5	9	-6	-20	2	nt
Nc1nc(-c2ccc3c(c2)OCCO3)cs1	1	0	2	-6	-8	1	nt
c1ccc(-c2nnsc2Sc2ccccn2)cc1	3	3	0	-17	-12	5.8*	4
CCOC(=O)[C@@H]1[C@H]2COc3ccccc3[C@H]2N2C(=O)N(c3ccc(C(F)(F)F)cc3)C(=O)[C@]12C	4	3	3	-26	-4	2	nt
COc1ccc(C(=O)c2[nH]c(N)c(C(=O)NCCc3c[nH]c4ccccc34)c2-c2ccc(Br)cc2)cc1	nt	-7	nt	nt	nt	1	nt
Cc1cc(C(=O)NCc2ccco2)c2ccccc2n1	-5	-3	11	-10	-5	1	nt
CCCC1S/C(=N/N=C/c2ccco2)NC1=O (configuration not stated)	2	-4	1	0	19	4.7*	6.6*
Cn1ccc(C(=O)N/N=C/c2c[nH]c3ccccc23)n1	4	-14	1	-1	-16	5.7*	3
Cc1[nH]n(-c2ccccc2)c(=O)c1N=Nc1cccc(C(=O)O)c1	2	-9	6	2	4	-1	nt
COc1ccc(/C=C/C(=O)Nc2c(C(=O)O)[nH]c3ccccc23)cc1OC	1	-8	2	-6	6	5.6*	3
CC(OC(=O)Cc1cccc(C(F)(F)F)c1)C(=O)Nc1ccc(Cl)cn1 (configuration not stated)	5	-3	0	-9	6	-1	nt
COCc1[nH]nc2c1C(c1ccc(C)cc1)N(Cc1ccccc1)C2=O (configuration not stated)	nt	nt	nt	nt	nt	0	nt
COc1ccc(C2C(C(=O)c3ccc(C)o3)=C(O)C(=O)N2Cc2cccnc2)cc1 (configuration not stated)	1	-2	-1	3	-2	0	nt
Nc1nnc(SCC(=O)OCc2ccc(F)cc2)s1	1	-4	1	5	-3	0	nt
COC(=O)[C@]1(Cc2ccccc2)NC=C(C(=O)c2ccccc2)[C@@H]1c1cccs1	nt	nt	nt	nt	nt	1	nt
CCN(CC(=O)NCc1ccc(Cl)cc1)C(=O)CSCC(=O)Nc1cccc(C)c1	2	0	-7	-2	18	1	nt
O=C(O)C(=Cc1cccc([N+](=O)[O-])c1)c1ccc(Cl)cc1	nt	-4	nt	nt	nt	0	nt
CC1(C)S/C(=N/N=C/c2ccco2)NC1=O	2	-14	2	-4	-6	5.9*	5.5*
O=C(COC(=O)CSc1ccc(Cl)cc1)Nc1ccccc1	3	-7	-2	nt	-9	0	nt
COc1ccccc1C(=O)NC(=S)Nc1ccc(NC(=O)c2ccco2)cc1	1	-2	-3	-1	7	99*	1

High-throughput results from PubChem BioAssay.
